This is an account of results in PubChem BioAssay AID590 (National Center for Advancing Translational Sciences (NCATS), 2007).

The campaign covered roughly 59,000 compounds. About 6,500 (11%) were called active. Not shown: some 15% with an inconclusive outcome. Rule as the data show it: active = max dye-equivalent concentration above about 10 nM; inconclusive = mostly about 1.1 nM to 9.6 nM; inactive = weaker than that. For the sample, actives were picked, then their nearest neighbours and some compounds at random.

The experiment can be described thus: qHTS Assay for Spectroscopic Profiling in A350 Spectral Region. As to conditions: Compound autofluorescence, 340/450 nm, Alexa 350 dye-equivalents; stronger effect = higher value. An excerpt: NIH Molecular Libraries Screening Centers Network [MLSCN]
NIH Chemical Genomics Center [NCGC]
Occasionally, the artifactual effect may originate from the compounds own spectral or other biophysical properties which generally tend to track its assay concentration. Pre-screening/profiling the library with respect to the compounds spectral properties should help one exclude false positives early on. While the most informative fluorescent profiling data set is obtained by performing a full excitation and emission scan of each well by using a monochromator-based plate reader, such an approach is practical only on a very limited scale as scanning each well requires long time. An alternative approach, applied here, is to perform plate reader scans using selected excitation and emission wavelength pairs to generate a multidimensional relational database that correlates compound concentration and the respective relative fluorescence intensity at a given wavelength set. A standard curve of Alexa 350 (A 350) present on each plate as six-point concentration series, was used to compute a normalized fluorescence response, termed dye-equivalent concentration, for each compound at each concentration.
NCGC Assay Protocol Summary:
100 mM Tris buffer, pH 8.0
The wells in columns 1 through 4 of a Kalypsys polypropylene 1536-well compound plate were filled with standard solutions of fluorophore corresponding to the spectral region of interest. Solutions of A 350 were placed in the following wells: I1, J1: 3 mM, I2, J2: 300 uM, I3, J3: 30 uM, I4, J4: zero (DMSO), K1, L1: 3 uM, K2, L2: […], K3, L3: 300 nM, K4, L4: zero (DMSO).
Six uL of buffer were dispensed to 1536-well Greiner black plates. Compounds and dye standards (23 nL) were transferred via Kalypsys PinTool. The plates were incubated for 15 min at room temperature, and then read on ViewLux (Perkin-Elmer) High-throughput CCD imager using 340 nm and 450 nm excitation and emission filter set.
Keywords: NIH Roadmap, MLSCN, MLI, MLSMR, qHTS, NCGC, A350, A-350, Fluorescent Profiling.
(qHTS replaces the single test concentration by a dilution series.)
With `Cc1cc2c(cc1C)NC1=C(N2)O[C@H](c2c[nH]c3ccc(COc4ccccc4)cc23)C1=O`, the max dye-equivalent concentration entry is “inactive”.
Take `COc1ccc(C2N=C(N)N=C(N)N2c2ccccc2)cc1OC` (configuration not stated): the max dye-equivalent concentration result is “inactive”.
Turning to `Cc1cccc(-c2noc(-c3ccc(F)cc3)n2)c1`, the max dye-equivalent concentration result is “inactive”.
Next, `O=C(c1csnn1)N1CCC[C@@]2(CCN(Cc3nccs3)C2)C1`: “inactive”.
The result for `CN(C)C(=O)/N=N\C(=O)N(C)C` reads “inactive”; that for `Cc1nc(NCc2ccccc2)c(C(N)=O)c2c1COC(C)(C)C2`, 150 nM (active).
On to `Cc1ccc(S(=O)(=O)N2CCC(C(=O)OCC(=O)N3CC(=O)Nc4ccccc43)CC2)cc1`, for which the max dye-equivalent concentration entry was “inactive”.
Next, `CC(=NC1CCN(Cc2ccccc2)CC1)c1c(O)[nH]c(=O)[nH]c1=O`: “inactive”; `Cc1c(C)c2cc3c4c(oc3c(C)c2oc1=O)CCCC4`: 25 nM (active).
As to `COC(=O)[C@@H]1[C@H]2C[C@H]3c4[nH]c5cc(OC)ccc5c4CCN3C[C@@H]2C[C@@H](OC(=O)c2cc(OC)c(OC)c(OC)c2)[C@@H]1OC`, the max dye-equivalent concentration result is “inactive”.
With `O=C(Nc1cccc(F)c1)N1CC2(CCN(C(=O)c3cnccn3)CC2)C1`, the max dye-equivalent concentration result was “inactive”.
On to `OC(COc1cccc2ccccc12)CN1CCN(c2ccccn2)CC1` (configuration not stated), for which the max dye-equivalent concentration entry is “inactive”.
Next, `COc1ccc(-c2cc(C(F)(F)F)nc(SCCC(=O)NCc3ccco3)n2)cc1`: “inactive”.
For `CCOCC(=O)Nc1sc2c(c1C(=O)OCC)CCCC2`, the max dye-equivalent concentration entry is “inactive”.
For `Clc1cccc(-c2nc3nc4ccccc4nc3n2Cc2ccco2)c1`, the max dye-equivalent concentration is 150 nM (active).
In the case of `CC(C)NC(=O)CCCn1c(=S)[nH]c2cc3c(cc2c1=O)OCO3`, the max dye-equivalent concentration result is “inactive”.
For the compound `COC(=O)C1=C(C)NC2=C(C(=O)c3ccccc32)C1c1ccc(-c2ccc(C(=O)O)cc2)o1` (configuration not stated), the max dye-equivalent concentration result was “inactive”.
On to `O=C(CCn1c(=S)[nH]c2ccccc2c1=O)NCCCN1CCCC1=O`, for which the max dye-equivalent concentration result is “inactive”.
For the compound `Cc1cc(C)nc(NC(=O)C(C)N2C(=O)c3ccccc3C2=O)n1` (configuration not stated), the max dye-equivalent concentration result was “inactive”.
The result for `COc1ccc(S(=O)(=O)N2CCN(C(=O)c3cccs3)CC2)cc1OC` reads 3700 nM (active).
For `CCOC(=O)CSc1nnc(-c2ccncc2)o1`, the max dye-equivalent concentration entry was “inactive”.
Take `CC(C)(C)c1ccc(C(=O)CSc2ncn[nH]2)cc1`: the max dye-equivalent concentration entry is “inactive”.
`Cc1ccc(C(=O)OCC(=O)NCc2ccc3c(c2)OCO3)s1`: the max dye-equivalent concentration entry was “inactive”.
In the case of `Cc1ccc2c(C(=O)CN3CCCC3)c(C)[nH]c2c1`, the max dye-equivalent concentration result was “inactive”.
`O=C(CC1N=C2c3ccccc3N=C(SCc3ccccc3Cl)N2C1=O)NCc1ccco1` (configuration not stated): the max dye-equivalent concentration is 17 nM (active).
Turning to `CC(=O)Nc1cccc(NC(=O)c2c(-c3ccccc3)noc2C)c1`, the max dye-equivalent concentration entry is “inactive”.
Consider `CC[C@]1(O)CC2CN(CCc3c([nH]c4ccccc34)[C@@](C(=O)OC)(c3cc4c(cc3OC)N(C=O)[C@H]3[C@@](O)(C(=O)OC)[C@H](OC(C)=O)[C@]5(CC)C=CCN6CC[C@]43[C@@H]65)C2)C1` (some centres not stated), for which the max dye-equivalent concentration entry is “inactive”.
Regarding `O=C(O)C1CC(=O)N(Cc2cccnc2)C1` (configuration not stated), the max dye-equivalent concentration entry was “inactive”.
For the compound `O=C(O)CCN1C(=O)CC2(CCCCC2)C1=O`, the max dye-equivalent concentration result was “inactive”.
On to `Cc1ccc(-n2nc(-c3ccco3)cc2C(=O)NCc2cccnc2)cc1`, for which the max dye-equivalent concentration entry was “inactive”.
For the compound `CCn1c(=N)c(C(=O)NCCCOC)cc2c(=O)n3cccc(C)c3nc21`, the max dye-equivalent concentration is 20000 nM (active).
As for `CCc1c(C)nc(N2CCN(Cc3ccccc3)CC2)[nH]c1=O`, the max dye-equivalent concentration entry was “inactive”.
For `CC(=O)c1nc(N2C(=O)C3CC=C(C)CC3C2=O)sc1C` (configuration not stated), the max dye-equivalent concentration result is “inactive”.
In the case of `CC(C)C(C(=O)NC1CCCCC1)N(CC1CCCO1)C(=O)CNS(=O)(=O)c1ccc(F)cc1` (configuration not stated), the max dye-equivalent concentration entry was “inactive”.
The result for `CCN(CC)C(=O)C1CCC(C)(C(=O)O)C1(C)C` (configuration not stated) reads “inactive”; that for `O=C(CN1CCN(S(=O)(=O)/C=C/c2ccccc2)CC1)NC(=O)NCc1ccco1`, “inactive”; that for `CC(C)C(c1nnnn1CCc1ccccc1)N1CCN(C(=O)c2ccco2)CC1` (configuration not stated), “inactive”.
Regarding `O=c1c2ccccc2nnn1CSc1nc2sc3c(c2c(=O)n1CC1CCCO1)CCC3` (configuration not stated), the max dye-equivalent concentration entry was “inactive”.
`Cc1ccc2cc3cc(C(=O)N4CCCCCC4)oc3nc2c1`: the max dye-equivalent concentration was 11 nM (active).
With `COc1ccc2[nH]c(=O)c(CN(CC3CCCO3)C(=O)Nc3ccccc3)cc2c1` (configuration not stated), the max dye-equivalent concentration was 100 nM (active).
On to `Cc1cnc(CNc2cc(-c3c(C)noc3C)ncn2)cn1`, for which the max dye-equivalent concentration was 22 nM (active).
Turning to `C[C@H]1O[C@@H](CC(=O)O)Cc2c1c(O)c1c(O)cc(-c3cc(=O)c4c(=O)c5c(c(=O)c=4c3=O)C[C@H](CC(=O)O)O[C@@H]5C)c(O)c1c2O`, the max dye-equivalent concentration result was “inactive”.
Next, `CN1CCN(S(=O)(=O)c2ccc(NC(=O)C3CCCO3)cc2)CC1` (configuration not stated): “inactive”; `Cc1nnc(SCC(=O)NCc2cccs2)[nH]c1=O`: “inactive”; `Cc1nc2c(c(=O)n1Cc1ccco1)c1nc3ccccc3nc1n2Cc1ccccc1`: 110 nM (active).
Consider `c1ccc2c(Nc3ccncc3)nc(-c3ccoc3)nc2c1`, for which the max dye-equivalent concentration result was “inactive”.
Next, `O=C(Cn1c(-c2ccccn2)nc2ccccc21)NCCN1CCOCC1`: “inactive”; `CCN(CC)S(=O)(=O)c1ccc(NC(=O)CN(c2cccc(F)c2)S(C)(=O)=O)cc1`: “inactive”.
As to `CSCCC(NC(=O)c1ccc(=O)n(C)n1)c1nc2ccccc2[nH]1` (configuration not stated), the max dye-equivalent concentration entry was “inactive”.
For `CCOc1ccc(CCNC(=O)C2CCN(c3ccc(N4CCOCC4)nn3)CC2)cc1OCC`, the max dye-equivalent concentration is 560 nM (active).
Next, `CCC(C)Sc1nc2c(c(=O)[nH]c(=O)n2C)n1CC(O)COc1cccc2ccccc12` (configuration not stated): “inactive”.
Turning to `Cc1ccc(C)c(NS(=O)(=O)c2cc(Br)cnc2N)c1`, the max dye-equivalent concentration entry is “inactive”.
